Reference: PubChem BioAssay AID588354 (The Scripps Research Institute Molecular Screening Center, 2011)
Among all 360,000 compounds or so, about 430 (0.12%) were called active.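 The calls were made as follows: active = inhibition above the campaign mean plus 3 SD, with each screening campaign given its own cutoff (cut at about 60% in these data); inactive = the rest.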 Shown is part of a subset that was picked to be rich in actives.

These compounds were tested against Nuclear receptor coactivator 1 (Homo sapiens) (UniProt Q15788) (assay: NCOA1 GAL4-fusion reporter inhibition – cell-based, luminescence, primary screen (AID 588354;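 also: 0% = DMSO treated cells and 100% = gossypol at 36 µM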)). Settings: HEK293 GAL4-SRC1 luciferase reporter, at 3.6 µM, hits give high values.
Nuclear receptor coactivator 1 (Homo sapiens), sequence (Q15788 whole entry, looked up, the tested form may be a part): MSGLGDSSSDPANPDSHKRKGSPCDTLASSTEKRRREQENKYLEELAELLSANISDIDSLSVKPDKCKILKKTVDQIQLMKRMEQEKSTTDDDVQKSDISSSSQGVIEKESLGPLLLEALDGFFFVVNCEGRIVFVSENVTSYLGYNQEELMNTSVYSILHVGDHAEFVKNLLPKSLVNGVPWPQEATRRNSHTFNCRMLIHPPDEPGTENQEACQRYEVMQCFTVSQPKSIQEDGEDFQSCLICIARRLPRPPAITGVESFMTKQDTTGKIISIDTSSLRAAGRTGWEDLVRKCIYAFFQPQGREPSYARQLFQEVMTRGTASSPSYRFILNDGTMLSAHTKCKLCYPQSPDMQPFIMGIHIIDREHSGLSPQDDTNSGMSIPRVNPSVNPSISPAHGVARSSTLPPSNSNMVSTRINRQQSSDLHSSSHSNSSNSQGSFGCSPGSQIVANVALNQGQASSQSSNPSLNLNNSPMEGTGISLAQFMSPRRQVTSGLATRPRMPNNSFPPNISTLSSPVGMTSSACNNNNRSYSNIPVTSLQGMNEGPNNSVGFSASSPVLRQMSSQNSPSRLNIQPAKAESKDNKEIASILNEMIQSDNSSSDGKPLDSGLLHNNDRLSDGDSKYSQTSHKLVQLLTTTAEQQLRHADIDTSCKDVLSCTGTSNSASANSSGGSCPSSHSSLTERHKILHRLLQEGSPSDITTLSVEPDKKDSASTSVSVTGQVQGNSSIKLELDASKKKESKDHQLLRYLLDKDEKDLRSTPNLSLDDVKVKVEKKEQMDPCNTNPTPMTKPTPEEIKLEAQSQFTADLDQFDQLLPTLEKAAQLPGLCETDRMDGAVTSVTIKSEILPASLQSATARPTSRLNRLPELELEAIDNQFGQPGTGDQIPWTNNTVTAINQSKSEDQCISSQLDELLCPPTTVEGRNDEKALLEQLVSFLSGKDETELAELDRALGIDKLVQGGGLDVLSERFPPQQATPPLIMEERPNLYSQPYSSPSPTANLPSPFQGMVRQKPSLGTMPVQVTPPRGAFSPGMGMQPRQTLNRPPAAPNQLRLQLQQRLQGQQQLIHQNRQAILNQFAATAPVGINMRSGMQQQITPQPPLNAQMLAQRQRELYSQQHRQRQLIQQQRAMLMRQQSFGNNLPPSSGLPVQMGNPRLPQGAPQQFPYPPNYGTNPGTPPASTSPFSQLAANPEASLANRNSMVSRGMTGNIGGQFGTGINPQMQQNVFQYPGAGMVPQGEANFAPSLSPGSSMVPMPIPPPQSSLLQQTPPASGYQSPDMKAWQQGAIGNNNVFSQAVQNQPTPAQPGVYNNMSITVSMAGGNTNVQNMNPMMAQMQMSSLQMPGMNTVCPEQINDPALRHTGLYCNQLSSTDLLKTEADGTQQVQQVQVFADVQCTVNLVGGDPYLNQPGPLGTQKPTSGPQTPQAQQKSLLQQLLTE
In the case of CCOc1cc(CNCc2ccccn2)ccc1OCC(=O)NC(C)(C)C, the inhibition is reported as 10.8% (inactive).
For Cc1ccccc1-c1cc(C(=O)NCC2CC2)n(CC2CC(c3cccnc3)=NO2)n1 (configuration not stated), the inhibition was 2.14% (inactive).
In the case of O=C(N/N=C/c1ccccc1O)/C(=C/c1ccccc1)CCO, the inhibition is reported as 30.9% (inactive).
With C[C@@H](NC(=O)c1nc[nH]c1C(=O)N1CCN(C(=O)OC(C)(C)C)CC1)c1ccccc1 the inhibition was -15.6% (inactive).
For CN(Cc1ccc(CNC[C@H]2O[C@@H](n3cnc4c(N)ncnc43)[C@H](O)[C@@H]2O)o1)S(C)(=O)=O, the inhibition was -4.89% (inactive).
With CCOC(=O)c1ccccc1N1C(=O)C2Sc3[nH]c(=O)sc3C(/C=C/c3ccccc3)C2C1=O (configuration not stated) the inhibition was -1.18% (inactive).
For C=CCn1c(C)cc(C2=NNC(=NCC)SC2)c1C, the inhibition was 87.5% (active).
With CC1=C(C(=O)N(C)C)C(c2ccccc2OC(F)F)NC(=O)N1 (configuration not stated) the inhibition was 4.69% (inactive).
COCCOC1CCN(C(=O)c2ccc(OC)c(OC3CCN(C(C)C)CC3)c2)CC1 was tested, and the inhibition was -0.27% (inactive).
With CC(C)(C)C(=O)NCCCNc1ccc([N+](=O)[O-])cc1 the inhibition was -24.3% (inactive).
In the case of CCC(C)c1ccccc1NC(=O)CN(C)CC(=O)Nc1ccccc1SC (configuration not stated), the inhibition is reported as 3.11% (inactive).
CCOc1ccc(S(=O)(=O)N2CCC(C(=O)NCC(=O)Nc3cccc(Cl)c3C)CC2)cc1 was tested, and the inhibition was -15% (inactive).
For CC(C)(C)c1ccccc1NC(=O)CN1C(=O)NC2(CCCC2)C1=O, the inhibition was -13.8% (inactive).
In the case of CCOc1ccc(-n2cnnn2)cc1S(=O)(=O)N1CCC(C)CC1C (configuration not stated), the inhibition is reported as 4.05% (inactive).
COc1ccc(NC(=O)CSc2nc(NS(=O)(=O)c3ccc(C)cc3)cc(=O)[nH]2)cc1 was tested, and the inhibition was -19.6% (inactive).
For CO/N=C/c1cn(-c2ccc(Cl)cc2)nn1, the inhibition was -12.7% (inactive).
With COC(=O)Cc1[nH]n(-c2nc3ccccc3s2)c(=O)c1C(C)=Nc1ccc(OC)cc1 the inhibition was 81.3% (active).
In the case of O=C(c1cccc(-n2cccc2)c1)N1CCN(S(=O)(=O)c2ccc(F)cc2)CC1, the inhibition is reported as -2.17% (inactive).
COc1ccc(N2CCN(C(=O)Cn3cnc4sc(C)c(S(=O)(=O)N5CCOCC5)c4c3=O)CC2)cc1 was tested, and the inhibition was 1.72% (inactive).
In the case of CCN(c1ccccc1)S(=O)(=O)c1ccc(OCC(=O)N2CCCC2)cc1, the inhibition is reported as -2.15% (inactive).
For CC(=O)c1ccc(N2CCN(C(=O)CCNC(=O)Cn3ccc4ccccc4c3=O)CC2)cc1, the inhibition was 3.75% (inactive).
O=C(Nc1cc(S(=O)(=O)N2CCOCC2)ccc1N1CCOCC1)c1c(F)cccc1Cl was tested, and the inhibition was 4.42% (inactive).
For Cc1ccsc1C(=O)OCC(=O)c1cc(C)n(CC2CCCO2)c1C (configuration not stated), the inhibition was 82.3% (active).
With Nc1c(N(CCCO)C(=O)C2CCCC2)c(=O)[nH]c(=O)n1Cc1ccccc1 the inhibition was -4.42% (inactive).
For CC1CCCN(CCOCCOc2ccccc2-c2ccccc2)C1 (configuration not stated), the inhibition was 9.99% (inactive).
O=C(NC(Nc1nc2ccc([N+](=O)[O-])cc2s1)(C(F)(F)F)C(F)(F)F)c1ccccc1 was tested, and the inhibition was 68.3% (active).
CC1CCCCC12NC(=O)N(CC(=O)N1CCN(c3ccccc3)CC1)C2=O (configuration not stated) was tested, and the inhibition was 1.99% (inactive).
In the case of Cc1cc(NC(=O)CSC2=NS(=O)(=O)c3cc(Cl)ccc3N2)no1, the inhibition is reported as -31% (inactive).
With CCN(CC)C(=O)C1=C(C)N(Cc2ccccc2)C(=O)C(CC(=O)NC(c2ccccc2)c2ccccc2)C1 (configuration not stated) the inhibition was -24.8% (inactive).
In the case of CN(CCOc1ccc(Br)cc1)CC(=O)Nc1cccc(S(=O)(=O)NC2=NCCC2)c1, the inhibition is reported as -16.8% (inactive).
O=C(Nc1cc(-c2ccccc2)nn1-c1ccccc1F)c1ccc([N+](=O)[O-])cc1 was tested, and the inhibition was -16.9% (inactive).
For O=C(Nc1cccc(Cc2ccccc2)c1)Nc1ccc2nc([C@@H]3O[C@H](CO)[C@@H](O)[C@H](O)[C@H]3O)[nH]c2c1, the inhibition was -1.54% (inactive).
In the case of CCn1c(C(C)C)n[nH]c1=S, the inhibition is reported as -20.3% (inactive).
CCCCCC(O)c1cccc(OCc2ccc3ccccc3n2)c1 (configuration not stated) was tested, and the inhibition was -17.6% (inactive).
COc1ccc(C2=Nn3c(nnc3-c3ccccc3OC)SC2)cc1OC1CCCC1 was tested, and the inhibition was -15.9% (inactive).
For OCCCNc1nccc(-c2cc(Nc3cccc(Cl)c3)ncn2)n1, the inhibition was 73.6% (active).
In the case of COc1ccc2c(c1)c(=Cc1ccc(N(C)C)cc1)c1cc(-c3ccccc3)[n+](C)n12, the inhibition is reported as 64.1% (active).
With O=C(NCCc1ccccc1)Oc1ccc(Cl)cc1 the inhibition was -56.8% (inactive).
For O=C(CCc1ccc(S(=O)(=O)N2CCOCC2)cc1)Nc1ccc2ccccc2c1, the inhibition was -5.83% (inactive).
In the case of CCCCc1nc2c(=O)[nH]c3ccccc3c2o1, the inhibition is reported as -5.89% (inactive).
For O=C(CCNC(=O)c1ccc([N+](=O)[O-])cc1)Nc1ccccc1N1CCOCC1, the inhibition was -16.9% (inactive).
For CC(=O)NC1(c2ccc(F)cc2)CCN(C(=O)c2c(F)cccc2F)CC1, the inhibition was -14.7% (inactive).
In the case of COc1cccc(/C=C(/CC(=O)Nc2ccc(N3CCOCC3)cc2)c2nc3ccccc3s2)c1, the inhibition is reported as -38.5% (inactive).
With COCCN(Cc1nc(-c2ccc(C(F)(F)F)cc2)no1)C(C)C the inhibition was -8.16% (inactive).
For CCOc1ccccc1-n1c(SCC(=O)NCc2ccco2)nnc1-c1ccncc1, the inhibition was 5.79% (inactive).
COc1ccc([C@H]2[C@H](C(C)=O)N3N=Cc4ccccc4C3C23C(=O)OC(C)(C)OC3=O)cc1 (some centres not stated) was tested, and the inhibition was -26.2% (inactive).
In the case of N#CC1(NC(=O)COc2ccc3oc4ccccc4c3c2)CCCCC1, the inhibition is reported as 2.18% (inactive).
With Cc1ccsc1C(=O)OCC(=O)NCCc1ccccc1 the inhibition was -29.4% (inactive).
CCOC(=O)NC(=O)CSc1nnc(SCCC(=O)O)s1 was tested, and the inhibition was -8.78% (inactive).
For C=CCOc1ccccc1/C=N/NC(=O)Cc1ccccc1, the inhibition was -8.79% (inactive).
In the case of COc1ccc(OC)c(NC(=O)CN(C)CCOc2ccc(Br)cc2)c1, the inhibition is reported as -10.8% (inactive).
With COCOc1cc(O)c(C(=O)/C=C/c2ccc(OCOC)c(OCOC)c2)c(OCOC)c1 the inhibition was -3.45% (inactive).
With CCc1ccc(CN(C)C(=O)C2CCC(=O)N(Cc3cccc(OC)c3)C2)nc1 (configuration not stated) the inhibition was 5.84% (inactive).
For C[C@H]1CN([C@@H](C)CO)C(=O)c2cc(Br)cnc2O[C@H]1CN(C)S(=O)(=O)c1cccs1, the inhibition was -44.2% (inactive).
For CC[C@H]1CN2CCc3cc(OC)c(OC)cc3[C@@H]2C[C@@H]1C[C@H]1NCCc2cc(OC)c(OC)cc21, the inhibition was 94.8% (active).
With CC(C)C[C@H](NC(=O)C1CCC(CNC(=O)[C@@H]2CCCN2C(=O)OC(C)(C)C)CC1)C(=O)O (some centres not stated) the inhibition was 16% (inactive).
In the case of CN(C(=O)Nc1ccc(Cl)cc1)n1cnc2ccccc2c1=O, the inhibition is reported as -15.6% (inactive).
